Inconclusive results are not listed. Activity calls are given as the source filed them. The call rests on the fitted dose curve; in most records, active means well fitted curve in the direction sought with a large enough effect; inconclusive means small, poorly fitted or top-dose-only effect, or another doubt; inactive means no such curve, though single readings can be large; an effect the other way counts as inactive or inconclusive.

Among the data in PubChem BioAssay (NCATS) are Potency values, retold here.

Test [1] is described as follows: Quantitative High-Throughput drug screen in 47 multiple myeloma cell lines against the NCATS MIPE library collection: Karpas620_DSMZ cell viability assay (AID 1918959). Further: nearly all actives have a fitted effect of over 30% in size. An outline of the steps: (§1)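 Myeloma cell lines, 500 cells per well, exposed to MIPE 4.0 library compounds for 48 h at 37C, 5% CO2. Viability from ATP by CellTiter-Glo luminescence; normalised to DMSO (100%) and media-only (0%) wells.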

The nature of test [2]: Quantitative High-Throughput drug screen in 47 multiple myeloma cell lines against the NCATS MIPE library collection: KMM1_JCRB cell viability assay (AID 1918960). Further: nearly all actives have a fitted effect of over 30% in size. An outline of the steps:
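Here, 48 h treatment with MIPE 4.0 agents at 37 °C preceded an ATP luminescence read. Plating density was 500 cells per well.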

Test [3] in a line: Quantitative High-Throughput drug screen in 47 multiple myeloma cell lines against the NCATS MIPE library collection: KHM11_PLB cell viability assay (AID 1918962). Further: nearly all actives have a fitted effect of over 35% in size. The procedure, abridged:
as §1

Test [4] can be described thus: Quantitative High-Throughput drug screen in 47 multiple myeloma cell lines against the NCATS MIPE library collection: JIM3_ECACC cell viability assay (AID 1918963; further: nearly all actives have a fitted effect of over 35% in size). The procedure, abridged:
as §1

A short description of test [5]: Quantitative High-Throughput drug screen in 47 multiple myeloma cell lines against the NCATS MIPE library collection: INA6_PLB cell viability assay (AID 1918965; further: nearly all actives have a fitted effect of over 55% in size). The procedure, abridged:
as §1

Test [6] is described as follows: Quantitative High-Throughput drug screen in 47 multiple myeloma cell lines against the NCATS MIPE library collection: H1112_PLB cell viability assay (AID 1918967; further: nearly all actives have a fitted effect of over 30% in size). An outline of the steps:
(§2)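 Luminescent ATP measurement with CellTiter-Glo gives viability, scaled between DMSO-only wells (100%) and media-only wells (0%). Cells, 500 per well, faced library compounds for 48 hours at 37C.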

A short description of test [7]: Quantitative High-Throughput drug screen in 47 multiple myeloma cell lines against the NCATS MIPE library collection: KMS27_JCRB cell viability assay (AID 1918970). Further: nearly all actives have a fitted effect of over 30% in size. The settings on record: KMS27 myeloma cells, CellTiter-Glo ATP viability, 48 h; viability (% of DMSO): at 45.8 µM (top of the series). An outline of the steps:
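KMS27_JCRB myeloma cells, 500 per well, exposed 48 h at 37 C, 5% CO2 to MIPE 4.0 compounds. Viability from ATP by CellTiter-Glo luminescence, normalized to DMSO (100%) and medium-only (0%) wells.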
In general terms: ATP-based viability assays read luminescence as a measure of living cells.

Test [8] is described as follows: Quantitative High-Throughput drug screen in 47 multiple myeloma cell lines against the NCATS MIPE library collection: KMS26_JCRB cell viability assay (AID 1918975). Further: nearly all actives have a fitted effect of over 45% in size. The procedure, abridged:
(§3)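 Myeloma cells (500 per well) were exposed to MIPE 4.0 compounds by pin transfer and incubated 48 hours at 37C, 5% CO2. Viability was read as ATP by CellTiter-Glo luminescence, normalised to DMSO (100%) and media-only (0%) wells.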

The nature of test [9]: Quantitative High-Throughput drug screen in 47 multiple myeloma cell lines against the NCATS MIPE library collection: Karpas25_ECACC cell viability assay (AID 1918968; further: nearly all actives have a fitted effect of over 35% in size). The procedure, abridged: as §2
Test [10] is described as follows: Quantitative High-Throughput drug screen in 47 multiple myeloma cell lines against the NCATS MIPE library collection: KMS12BM_JCRB cell viability assay (AID 1918971). Further: nearly all actives have a fitted effect of over 35% in size. The procedure, abridged: as §3
The nature of test [11]: Quantitative High-Throughput drug screen in 47 multiple myeloma cell lines against the NCATS MIPE library collection: KMS12PE_JCRB cell viability assay (AID 1918972). Further: nearly all actives have a fitted effect of over 30% in size. The procedure, abridged: as §1
Test [12] in a line: Quantitative High-Throughput drug screen in 47 multiple myeloma cell lines against the NCATS MIPE library collection: MOLP8_DSMZ cell viability assay (AID 1918977). Further: nearly all actives have a fitted effect of over 45% in size. An outline of the steps: (§4)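 500 cells/well per myeloma line exposed to pinned MIPE 4.0 compounds for 48 h at 37 °C, 5% CO2. Viability read as ATP by CellTiter-Glo luminescence, normalised to DMSO-only (100%) and media-only (0%) wells.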

Test [13] in a line: Quantitative High-Throughput drug screen in 47 multiple myeloma cell lines against the NCATS MIPE library collection: NCIH929_DSMZ cell viability assay (AID 1918978). Further: nearly all actives have a fitted effect of over 35% in size. The procedure, abridged:
as §4

The nature of test [14]: Quantitative High-Throughput drug screen in 47 multiple myeloma cell lines against the NCATS MIPE library collection: JIM1_ECACC cell viability assay (AID 1918964). An outline of the steps:
as §2

Test [15] in a line: Quantitative High-Throughput drug screen in 47 multiple myeloma cell lines against the NCATS MIPE library collection: JJN3_DSMZ cell viability assay (AID 1918966; further: nearly all actives have a fitted effect of over 50% in size). An outline of the steps:
as §2

Test [16] in a line: Quantitative High-Throughput drug screen in 47 multiple myeloma cell lines against the NCATS MIPE library collection: MMM1_PLB cell viability assay (AID 1918976). Further: nearly all actives have a fitted effect of over 35% in size. An outline of the steps: as §4
A short description of test [17]: Quantitative High-Throughput drug screen in 47 multiple myeloma cell lines against the NCATS MIPE library collection: OCIMY1_PLB cell viability assay (AID 1918979). Further: nearly all actives have a fitted effect of over 35% in size. An outline of the steps: as §4
Test [18] in a line: Quantitative High-Throughput drug screen in 47 multiple myeloma cell lines against the NCATS MIPE library collection: KMS20_JCRB cell viability assay (AID 1918973). Further: nearly all actives have a fitted effect of over 45% in size. An outline of the steps: as §2
Potency means the concentration at half of the fitted maximal effect.

For the compound `O=S(=O)(O)CCSSCCS(=O)(=O)O`, the Potency entry in test [1], in test [2], in [3], in [4], in test [5] and in test [6] was “inactive” in each case. Moreover, the Potency entry in test [7] and in [8] was “inactive” each time.

With `CC(C)OC(=O)[C@H](C)N[P@](=O)(OC[C@H]1O[C@@H](n2ccc(=O)[nH]c2=O)[C@](C)(F)[C@H]1O)Oc1ccccc1`, the Potency entry in test [1], in [2], in test [3], in test [4], in test [5] and in test [9] was “inactive” in each case. For the same compound, the Potency entry in test [7], in test [11], in [8], in test [12] and in test [13] was “inactive” throughout. For the same compound, in test [10], the Potency is 1660 nM (active).

On to `C[C@H]1[C@@H](OC(=O)CCC(=O)O)O[C@@H]2O[C@@]3(C)CC[C@@H]4[C@H](C)CC[C@@H]1[C@@]24OO3`, for which the Potency in test [1] is 166 nM (active); in test [2], 332 nM (active); in [3], 3320 nM (active); in [4] it was 6620 nM (active); in test [14] it was 935 nM (active); in test [5], 2640 nM (active). In addition, the Potency is 1480 nM (active) in test [15]; 16600 nM (active) in [6]; 2350 nM (active) in [9]; 1050 nM (active) in test [11]; 14800 nM (active) in [8]; 5900 nM (active) in test [16]. Besides, the figures for the Potency in test [13] and in [17] were 2640 nM (active) and 14800 nM (active), respectively.

Take `CCC(C=C[C@@H]1OC(=O)C=C[C@H]1C)=C[C@H](C)CC=CC(C)=C[C@@H](C)C(=O)[C@@H](C)[C@H](O)[C@@H](C)CC(C)=CC(=O)O`: the Potency in test [1] is 12.4 nM (active); in test [2], 22 nM (active); in test [3] it was 43.9 nM (active); in test [4] it was 34.9 nM (active); in [14], 15.6 nM (active); in [5] it was 15.6 nM (active). Moreover, the Potency was 22 nM (active) in [15]; 39.2 nM (active) in test [6]; 19.6 nM (active) in [10]; 19.6 nM (active) in [11]; 31.1 nM (active) in test [8]; 27.7 nM (active) in test [16]. Also, the results for the Potency in test [12], in test [13] and in [17] were 19.6 nM (active), 19.6 nM (active) and 27.7 nM (active), respectively.

For `CN(CC(=O)N(Cc1ccc(C2CCCCC2)cc1)c1ccc(C(=O)O)c(O)c1)S(=O)(=O)c1c(F)c(F)c(F)c(F)c1F`, the Potency in [1] is 2960 nM (active); in [2] it was 10500 nM (active); in test [3] it was 14800 nM (active); in test [4], 9350 nM (active); in [14] it was 3320 nM (active); in test [15] it was 18700 nM (active). In addition, the Potency in [6] was 18700 nM (active); in [9], 5260 nM (active); in test [7] it was 3320 nM (active); in test [10], 29600 nM (active); in [11], 7430 nM (active); in test [18] it was 6620 nM (active). Further, the Potency in [8] is 20900 nM (active); in test [16], 20900 nM (active); in test [12], 18700 nM (active); in [13], 4180 nM (active); in test [17], 33200 nM (active).

With `COc1cc(C)c(Sc2cnc(NC(=O)c3ccc(CNC(C)C(C)(C)C)cc3)s2)cc1C(=O)N1CCN(C(C)=O)CC1` (stereo not drawn), the Potency in [1] was 8330 nM (active); in [2], 3320 nM (active); in [3] it was 14800 nM (active); in test [4], 3720 nM (active); in test [14] it was 1480 nM (active); in [5], 14800 nM (active). Moreover, the Potency in [15] is 10500 nM (active); in test [6] it was 5900 nM (active); in test [9] it was 4690 nM (active); in test [10], 16600 nM (active); in [11], 5260 nM (active); in test [18], 3720 nM (active). The Potency in [8] was 16600 nM (active); in test [16] it was 7430 nM (active); in [12] it was 8330 nM (active); in [13] it was 3320 nM (active).

On to `CC(C)C[C@H](NC(=O)CNC(=O)c1cc(Cl)ccc1Cl)B1OC(=O)CC(CC(=O)O)(C(=O)O)O1` (stereo partly drawn), for which the Potency in test [1] is 52.6 nM (active); in [2] it was 41.8 nM (active); in test [3], 37.2 nM (active); in test [4], 83.3 nM (active); in [14], 37.2 nM (active); in [5], 33.2 nM (active). For the same compound, the Potency was 74.3 nM (active) in test [15]; 66.2 nM (active) in test [6]; 29.6 nM (active) in test [9]; 83.3 nM (active) in [7]; 166 nM (active) in test [18]; 93.5 nM (active) in [8]. Besides, the Potency was 6620 nM (active) in test [16], 46.9 nM (active) in test [12], 33.2 nM (active) in test [13] and 59 nM (active) in test [17].
